# Assay results taken from PubChem BioAssay (NCI).
# Compounds without any hit were thinned out: in the full panel of roughly 79,000, 15% have a hit. Unmarked numbers belong to inactive results. Activity calls are given as the source filed them. Cut-off read from the data, not from the text of the source: active = growth inhibition above about 70%; inactive = the rest.
# Assays:
# [1] = NCI Yeast Anticancer Drug Screen. Data for the wt1 strain (AID 149);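 note: 0% = growth of vehicle-treated wt1 cultures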; conditions: S. cerevisiae wt1 strain (SPY 50644) growth inhibition, active compounds read high
# How it was run: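 wt1 strain grown with compound or vehicle; inhibition taken from the growth difference.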
# [2] = NCI Yeast Anticancer Drug Screen. Data for the rad50EPP+ strain (AID 151);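 note: 0% = growth of vehicle-treated control cultures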; conditions: S. cerevisiae rad50 mutant strain, active compounds read high
# How it was run: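 Genetically defined yeast (rad50EPP+, DNA damage repair alteration) is grown with compound, and inhibition of growth is expressed relative to vehicle-treated controls.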
# [3] = NCI Yeast Anticancer Drug Screen. Data for the mgt1 strain (AID 153); conditions: S. cerevisiae mgt1 mutant growth inhibition, active compounds read high
# How it was run: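 In the mgt1 strain, test compounds were added and growth inhibition was determined relative to vehicle-treated controls.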
# [4] = NCI Yeast Anticancer Drug Screen. Data for the rad50 strain (AID 155);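 note: 0% = growth of vehicle-only cultures of the same strain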; conditions: S. cerevisiae rad50 strain growth inhibition, active compounds read high
# How it was run: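 DNA repair mutant yeast, compound exposure, growth read-out; inhibition is taken relative to vehicle.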
# [5] = NCI Yeast Anticancer Drug Screen. Data for the mec2-1 strain (AID 157); conditions: S. cerevisiae mec2-1 strain, active compounds read high
# How it was run: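 Each compound was tested on mec2-1 yeast, a strain altered in DNA damage repair or cell cycle control. Growth inhibition is reported relative to vehicle.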
# [6] = NCI Yeast Anticancer Drug Screen. Data for the rad14 strain (AID 159);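 note: 0% = growth of vehicle-treated control cultures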; conditions: S. cerevisiae rad14 strain growth inhibition, active compounds read high
# How it was run: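 DNA repair-defective yeast, compound-exposed; % growth inhibition derived by comparison with vehicle-treated controls.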
# [7] = NCI Yeast Anticancer Drug Screen. Data for the sgs1 mgt1 strain (AID 161);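 note: 0% = growth of cultures given vehicle only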; conditions: S. cerevisiae sgs1 mgt1 strain, active compounds read high
# How it was run: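 Test agents were incubated with a DNA-repair-mutant yeast strain. Growth was then read and compared against vehicle-treated controls.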
# [8] = NCI Yeast Anticancer Drug Screen. Data for the CLN2oe strain (AID 163);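 note: 0% = growth of vehicle-only control cultures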; conditions: S. cerevisiae CLN2oe strain, active compounds read high
# How it was run: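 First, the altered yeast strain was treated with each compound; second, its growth was measured; finally, inhibition was derived by comparison with vehicle controls.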
# [9] = NCI Yeast Anticancer Drug Screen. Data for the cln2 rad14 strain (AID 165);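 note: 0% = growth equal to vehicle treated cultures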; conditions: S. cerevisiae cln2 rad14 strain, active compounds read high
# How it was run: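 Test compounds were added to cln2 rad14 yeast cultures; inhibition of growth was then determined by comparison with vehicle treatment.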
# [10] = NCI Yeast Anticancer Drug Screen. Data for the bub3 strain (AID 167); conditions: S. cerevisiae bub3 mutant strain, active compounds read high
# How it was run: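 In this screen, a yeast mutant lacking normal mitotic checkpoint function is challenged with compound. Relative growth versus vehicle gives the inhibition value.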
# [11] = NCI Yeast Anticancer Drug Screen. Data for the wt2 strain (AID 169);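 note: 0% = growth of vehicle-treated yeast cultures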; conditions: S. cerevisiae wt2 strain growth inhibition, active compounds read high
# How it was run: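 The panel's yeast strains carry defined changes in DNA repair or cell cycle genes. Each strain is grown with compound, and growth loss is scored relative to vehicle.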
# [12] = NCI Yeast Anticancer Drug Screen. Data for the mlh1 strain (AID 171);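 note: 0% = growth of vehicle-treated control cultures of the same strain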; conditions: S. cerevisiae mlh1 strain growth inhibition, active compounds read high
# How it was run: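 Inhibition values reflect reduced yeast growth in the presence of compound, referenced to vehicle controls, using a strain chosen for its alteration in DNA repair or cell cycle control.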
# [13] = NCI Yeast Anticancer Drug Screen. Data for the sgs1 strain (AID 173);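 note: 0% = growth of vehicle-only control cultures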; conditions: S. cerevisiae sgs1 mutant, active compounds read high
# How it was run: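 Vehicle-treated cultures served as reference for growth inhibition of a yeast strain altered in DNA damage repair or cell cycle control after compound exposure.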
# [14] = NCI Yeast Anticancer Drug Screen. Data for the mlh1 rad18 strain (AID 175); conditions: S. cerevisiae mlh1 rad18 strain growth inhibition, active compounds read high
# How it was run: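 Inhibition values reflect reduced growth of mutant yeast versus vehicle-treated controls following compound exposure; the mutations affect DNA damage repair.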
# [15] = NCI Yeast Anticancer Drug Screen. Data for the rad18 strain (AID 177); conditions: S. cerevisiae rad18 mutant growth inhibition, active compounds read high
# How it was run: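 Steps: expose repair-mutant yeast to compound; measure growth; express as inhibition relative to vehicle control.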
# [16] = at 5.0 µM (retest, dose inferred, filed as 0.5)
# [17] = at 50.0 µM (retest, dose inferred, filed as 5.0)
structure (smiles),measurement,setting,value
N#C/C(=C1C=C/C(=N\O)C(Cl)=C\1)c1ccccc1,growth inhibition,[1]; at 1.2 µM,-2%
same,growth inhibition,[1]; at 3.7 µM,-5%
same,growth inhibition,[1]; at 11.0 µM,2%
same,growth inhibition,[1]; at 33.0 µM,0%
same,growth inhibition,[1]; at 100.0 µM,3%
same,growth inhibition,[2]; at 1.2 µM,2%
same,growth inhibition,[2]; at 3.7 µM,16%
same,growth inhibition,[2]; at 11.0 µM,26%
same,growth inhibition,[2]; at 33.0 µM,21%
same,growth inhibition,[2]; at 100.0 µM,24%
same,growth inhibition,[3]; at 1.2 µM,-3%
same,growth inhibition,[3]; at 3.7 µM,1%
same,growth inhibition,[3]; at 11.0 µM,3%
same,growth inhibition,[3]; at 33.0 µM,5%
same,growth inhibition,[3]; at 100.0 µM,10%
same,growth inhibition,[4]; at 1.2 µM,0%
same,growth inhibition,[4]; at 3.7 µM,3%
same,growth inhibition,[4]; [16],24%
same,growth inhibition,[4]; at 11.0 µM,8%
same,growth inhibition,[4]; at 33.0 µM,13%
same,growth inhibition,[4]; [17],76% (active)
same,growth inhibition,[4]; at 50.0 µM,55.8%
same,growth inhibition,[4]; at 100.0 µM,14%
same,growth inhibition,[5]; at 1.2 µM,-1%
same,growth inhibition,[5]; at 3.7 µM,0%
same,growth inhibition,[5]; [16],-11%
same,growth inhibition,[5]; at 11.0 µM,2%
same,growth inhibition,[5]; at 33.0 µM,5%
same,growth inhibition,[5]; [17],36%
same,growth inhibition,[5]; at 50.0 µM,43%
same,growth inhibition,[5]; at 100.0 µM,14%
same,growth inhibition,[6]; at 1.2 µM,2%
same,growth inhibition,[6]; at 3.7 µM,8%
same,growth inhibition,[6]; at 11.0 µM,15%
same,growth inhibition,[6]; at 33.0 µM,17%
same,growth inhibition,[6]; at 100.0 µM,26%
same,growth inhibition,[7]; [16],52%
same,growth inhibition,[7]; [17],85% (active)
same,growth inhibition,[7]; at 50.0 µM,40.1%
same,growth inhibition,[8]; at 1.2 µM,2%
same,growth inhibition,[8]; at 3.7 µM,3%
same,growth inhibition,[8]; at 11.0 µM,6%
same,growth inhibition,[8]; at 33.0 µM,15%
same,growth inhibition,[8]; at 100.0 µM,13%
same,growth inhibition,[9]; [16],12%
same,growth inhibition,[9]; [17],46%
same,growth inhibition,[9]; at 50.0 µM,-43.9%
same,growth inhibition,[10]; at 1.2 µM,-1%
same,growth inhibition,[10]; at 3.7 µM,2%
same,growth inhibition,[10]; [16],37%
same,growth inhibition,[10]; at 11.0 µM,4%
same,growth inhibition,[10]; at 33.0 µM,14%
same,growth inhibition,[10]; [17],71% (active)
same,growth inhibition,[10]; at 50.0 µM,72.7% (active)
same,growth inhibition,[10]; at 100.0 µM,16%
same,growth inhibition,[11]; at 1.2 µM,-13%
same,growth inhibition,[11]; at 3.7 µM,-11%
same,growth inhibition,[11]; at 11.0 µM,-9%
same,growth inhibition,[11]; at 33.0 µM,-9%
same,growth inhibition,[11]; at 100.0 µM,-1%
same,growth inhibition,[12]; at 1.2 µM,-4%
same,growth inhibition,[12]; at 3.7 µM,4%
same,growth inhibition,[12]; at 11.0 µM,7%
same,growth inhibition,[12]; at 33.0 µM,10%
same,growth inhibition,[12]; at 100.0 µM,23%
same,growth inhibition,[13]; at 1.2 µM,-3%
same,growth inhibition,[13]; at 3.7 µM,7%
same,growth inhibition,[13]; at 11.0 µM,6%
same,growth inhibition,[13]; at 33.0 µM,16%
same,growth inhibition,[13]; at 100.0 µM,33%
same,growth inhibition,[14]; [16],45%
same,growth inhibition,[14]; [17],87% (active)
same,growth inhibition,[14]; at 50.0 µM,80.7% (active)
same,growth inhibition,[15]; at 1.2 µM,-1%
same,growth inhibition,[15]; at 3.7 µM,1%
same,growth inhibition,[15]; at 11.0 µM,-2%
same,growth inhibition,[15]; at 33.0 µM,2%
same,growth inhibition,[15]; at 100.0 µM,13%
CC(=O)O/N=C/c1c2ccccc2cc2ccccc12,growth inhibition,[1]; at 1.2 µM,-1%
same,growth inhibition,[1]; at 3.7 µM,2%
same,growth inhibition,[1]; at 11.0 µM,0%
same,growth inhibition,[1]; at 33.0 µM,3%
same,growth inhibition,[1]; at 100.0 µM,10%
same,growth inhibition,[2]; at 1.2 µM,14%
same,growth inhibition,[2]; at 3.7 µM,24%
same,growth inhibition,[2]; at 11.0 µM,44%
same,growth inhibition,[2]; at 33.0 µM,64%
same,growth inhibition,[2]; at 100.0 µM,66%
same,growth inhibition,[3]; at 1.2 µM,-4%
same,growth inhibition,[3]; at 3.7 µM,-3%
same,growth inhibition,[3]; at 11.0 µM,-1%
same,growth inhibition,[3]; at 33.0 µM,9%
same,growth inhibition,[3]; at 100.0 µM,20%
same,growth inhibition,[4]; at 1.2 µM,0%
same,growth inhibition,[4]; at 3.7 µM,1%
same,growth inhibition,[4]; [16],55%
same,growth inhibition,[4]; at 11.0 µM,5%
same,growth inhibition,[4]; at 33.0 µM,20%
same,growth inhibition,[4]; [17],90% (active)
same,growth inhibition,[4]; at 50.0 µM,15.2%
same,growth inhibition,[4]; at 100.0 µM,62%
same,growth inhibition,[5]; at 1.2 µM,-3%
same,growth inhibition,[5]; at 3.7 µM,2%
same,growth inhibition,[5]; [16],4%
same,growth inhibition,[5]; at 11.0 µM,7%
same,growth inhibition,[5]; at 33.0 µM,20%
same,growth inhibition,[5]; [17],18%
same,growth inhibition,[5]; at 50.0 µM,8.65%
same,growth inhibition,[5]; at 100.0 µM,26%
same,growth inhibition,[6]; at 1.2 µM,-2%
same,growth inhibition,[6]; at 3.7 µM,0%
same,growth inhibition,[6]; at 11.0 µM,5%
same,growth inhibition,[6]; at 33.0 µM,23%
same,growth inhibition,[6]; at 100.0 µM,78% (active)
same,growth inhibition,[7]; [16],30%
same,growth inhibition,[7]; [17],88% (active)
same,growth inhibition,[7]; at 50.0 µM,63.6%
same,growth inhibition,[8]; at 1.2 µM,-10%
same,growth inhibition,[8]; at 3.7 µM,-20%
same,growth inhibition,[8]; at 11.0 µM,-13%
same,growth inhibition,[8]; at 33.0 µM,-6%
same,growth inhibition,[8]; at 100.0 µM,-6%
same,growth inhibition,[9]; [16],15%
same,growth inhibition,[9]; [17],40%
same,growth inhibition,[9]; at 50.0 µM,-47.8%
same,growth inhibition,[10]; at 1.2 µM,9%
same,growth inhibition,[10]; at 3.7 µM,12%
same,growth inhibition,[10]; [16],58%
same,growth inhibition,[10]; at 11.0 µM,26%
same,growth inhibition,[10]; at 33.0 µM,47%
same,growth inhibition,[10]; [17],84% (active)
same,growth inhibition,[10]; at 50.0 µM,43.1%
same,growth inhibition,[10]; at 100.0 µM,63%
same,growth inhibition,[11]; at 1.2 µM,-1%
same,growth inhibition,[11]; at 3.7 µM,-1%
same,growth inhibition,[11]; at 11.0 µM,-2%
same,growth inhibition,[11]; at 33.0 µM,13%
same,growth inhibition,[11]; at 100.0 µM,32%
